Only some compounds are listed: those with a hit (about 3.1% of all), similar ones and a draw of the others.
D3 antag: blocks the human D3 dopamine receptor | P35462 | D3R cells, DiscoveRx beta-arrestin luminescence, antagonist mode; active compounds read low | max response, negative = inhibition, % | 360,000 compounds, 2.5% hits | AID 652054; in the data active = max response below about -50%; inconclusive = no clear call, values can overlap the other calls; also: % is scaled to controls: 0 for no effect and ±100 for the full control effect
Target sequence (P35462 whole entry, looked up): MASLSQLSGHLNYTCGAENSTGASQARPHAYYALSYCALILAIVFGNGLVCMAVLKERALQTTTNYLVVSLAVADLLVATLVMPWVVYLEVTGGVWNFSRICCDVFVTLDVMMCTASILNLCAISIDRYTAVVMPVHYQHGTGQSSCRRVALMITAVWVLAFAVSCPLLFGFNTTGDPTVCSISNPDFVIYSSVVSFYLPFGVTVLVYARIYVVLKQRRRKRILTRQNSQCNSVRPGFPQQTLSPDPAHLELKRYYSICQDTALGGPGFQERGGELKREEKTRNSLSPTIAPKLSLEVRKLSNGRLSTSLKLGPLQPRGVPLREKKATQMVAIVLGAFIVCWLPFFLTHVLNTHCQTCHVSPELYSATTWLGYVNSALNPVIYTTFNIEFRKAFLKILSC
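Cells expressing the human receptor were seeded at 1500 cells/well, incubated overnight at 37 degrees C in 5% CO2, then exposed to library compounds with dopamine controls for 90 minutes at 37 degrees C before luminescent detection.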
RGS4 inhibitor: blocks human RGS4-accelerated GTP hydrolysis. P49798. Transcreener GDP fluorescence polarization, RGS4-accelerated GTP hydrolysis. Potency, µM (doses to about 114 µM), without a hit: top-dose activity change, negative = inhibition, usual class: inhibitors. 390,000 compounds, 0.039% hits. AID 504845; active = well fitted inhibition curve with a large enough effect; inconclusive = small, poorly fitted or top-dose-only effect; inactive = no such curve, though single readings can be large or run the other way; also: potency is read from the fitted curve at half-maximal effect; % is scaled to controls: 0 for no effect and ±100 for the full control effect; nearly all actives have a fitted effect of over 75% in size
Target sequence (P49798 whole entry, looked up): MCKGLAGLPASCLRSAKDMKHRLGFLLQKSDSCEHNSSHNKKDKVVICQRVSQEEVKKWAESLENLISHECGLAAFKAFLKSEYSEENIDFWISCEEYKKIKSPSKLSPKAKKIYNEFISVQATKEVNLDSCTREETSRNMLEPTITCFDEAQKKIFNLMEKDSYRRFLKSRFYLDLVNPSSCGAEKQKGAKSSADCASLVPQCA
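MLSMR compounds (23 nl, pin-transferred) preincubated 10 min at room temperature with a 500nM (2x) first reagent, then RGS4 at 900nM (2x) plus Transcreener GDP mix added; fluorescence polarization (620/688 nm) read before and after 90 min at 30 °C.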
DRD3 agonist: D3 dopamine receptor (human) agonism; max activation, %; D3R DiscoveRx beta-arrestin cells, luminescence, 90 min; P35462; 410,000 compounds, 0.58% hits; AID 652048; in the data active = max activation above about 30%; also: 0% is about no effect
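Agonist-mode cell screen: cells plated at 1500/well and incubated overnight at 37 °C, then exposed to library compounds for 90 min at 37 °C. Detection reagent was added for 30–60 min at room temperature, and luminescence was read.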
uPA surface inh: inhibitors of cell surface uPA generation | cell surface uPA generation assay, qHTS | Potency, µM (titrated, usually from 38.3 µM), inactives show top-dose activity change, negative = inhibition, actives largely listed as inhibitors | 330,000 compounds, 0.31% hits | AID 540303; active = well fitted inhibition curve with a large enough effect; inconclusive = small, poorly fitted or top-dose-only effect; inactive = no such curve, though single readings can be large or run the other way; tested in mouse RAW 264.7 cells; also: potency is read from the fitted curve at half-maximal effect; % is scaled to controls: 0 for no effect and ±100 for the full control effect; nearly all actives have a fitted effect of over 55% in size
Numbers without * were called inactive; [ ] = dose if it differs, or a comment.

CCOC(=O)c1ccc2c(c1)N(Cc1ccc(F)cc1Cl)C(=O)c1ccccc1S2 was read as RGS4 inhibitor 1.6% and DRD3 agonist 7.0.
For CCOC(=O)c1c(C)[nH]c(C)c1S(=O)(=O)N1CCN(c2cccc(C(F)(F)F)c2)CC1 the results were RGS4 inhibitor -13.1% and DRD3 agonist -17.6.
For COc1ccc(-c2onc(C)c2C)cc1S(=O)(=O)NCc1ccc(C)o1 the results were RGS4 inhibitor -8.8% and DRD3 agonist -5.0.
For CC(C)(C)CC(C)(C)c1ccc(O)c(CN2CCN(CCC#N)CC2)c1 the results were D3 antag -21.1, RGS4 inhibitor -9.0%, DRD3 agonist 0.8 and uPA surface inh 6.0%.
Cc1noc2c1C(c1ccc(N(C)C)cc1)C1=C(CC(C)(C)CC1=O)N2 (configuration not stated) was read as D3 antag -78.2*, RGS4 inhibitor -7.7%, DRD3 agonist 2.2 and uPA surface inh -13.7%.
`O=C(NCC(c1ccco1)N1CCN(c2ccccc2F)CC1)C(=O)NC1CCCCC1` (configuration not stated) gave D3 antag 4.0, RGS4 inhibitor 14.0%, DRD3 agonist 54.2* and uPA surface inh 2.9%.
O=C(C(=Cc1ccccc1)CN1CCCCC1)c1ccccc1 was read as D3 antag -91.4*, RGS4 inhibitor -35.3%, DRD3 agonist -23.1 and uPA surface inh -5.8%.
CCCCC(=O)N(C)c1c(C)nc2ccc(C(=O)N(C)CCN(C)C)cn12 was read as D3 antag 0.0 and DRD3 agonist -8.9.
`Cc1cccc(Nc2nc(-c3ccccn3)cs2)n1` gave D3 antag -79.0*, RGS4 inhibitor -15.5% and DRD3 agonist -41.0.
`CCCN1CCC(NC(=O)CCc2nnc(Cc3cc(OC)ccc3OC)o2)CC1` gave D3 antag 20.2, RGS4 inhibitor -0.3%, DRD3 agonist 12.0 and uPA surface inh -0.9%.
For COc1cc2sc3cc(NCC[C@@H]4CCCN4C)ccc3c(=O)c2cc1OC the results were D3 antag 6.3, RGS4 inhibitor -45.2%, DRD3 agonist 0.0 and uPA surface inh -13.8%.
O=C(c1cnc2sccn2c1=O)N1CCCc2ccccc21 was read as D3 antag -52.1*, RGS4 inhibitor -4.0%, DRD3 agonist -5.0 and uPA surface inh -24.2%.
Screening COc1cc(CN2CCC(C(=O)N3CCN(c4ccccc4F)CC3)CC2)cc(OC)c1OC returned D3 antag -52.9*, RGS4 inhibitor 16.8%, DRD3 agonist -5.8 and uPA surface inh 1.4%.
`COc1ccc(NC(=O)[C@@H](c2ccccc2)N2Cc3ccccc3C2=O)cc1OC` gave RGS4 inhibitor -14.5% and DRD3 agonist 5.6.
Screening Cc1nnc(SCC(=O)Nc2sc3c(c2C#N)CCCC3)[nH]c1=O returned D3 antag -54.1*, RGS4 inhibitor inconclusive, DRD3 agonist -9.3 and uPA surface inh 4.7%.
CCn1c(CN2CCCCC2)nc2cc(S(=O)(=O)N3CCCCC3)ccc21 was read as D3 antag -81.1*, RGS4 inhibitor 7.6%, DRD3 agonist -10.1 and uPA surface inh -21.8%.
For COc1cccc2c1OCC(CN1CCN(Cc3ccccc3F)C(CCO)C1)=C2 (configuration not stated) the results were D3 antag -8.1, RGS4 inhibitor -20.6%, DRD3 agonist -24.5 and uPA surface inh 5.3%.
Screening COc1ccc(Cl)cc1-c1nc(-c2ccc(NC(=O)c3ccncc3)cc2)no1 returned D3 antag 11.2, RGS4 inhibitor -54.0%, DRD3 agonist -2.2 and uPA surface inh 1.0%.
For COc1ccc(C2=C(C#N)C(=O)OC2)cc1 the results were D3 antag -55.9*, RGS4 inhibitor -5.8%, DRD3 agonist 0.5 and uPA surface inh 3.4%.
`Brc1ccc(CN2CCN(c3ccccn3)CC2)s1` gave D3 antag -8.5, RGS4 inhibitor 11.4%, DRD3 agonist 67.6* and uPA surface inh -5.4%.
Screening O=C(CCSCc1cnn(-c2ccccc2)c1-n1cccc1)NCc1ccccc1Cl returned RGS4 inhibitor 1.4% and DRD3 agonist -9.8.
For Cc1cccnc1N(C(=O)Nc1ccccc1)C1=NCC(C)(C)S1 the results were D3 antag -17.2, RGS4 inhibitor -4.0%, DRD3 agonist 0.2 and uPA surface inh -2.6%.
`CCN(CC)c1ccc2cc(-c3nc(-c4ccc(Cl)cc4Cl)cs3)c(=O)oc2c1` gave RGS4 inhibitor 15.8% and DRD3 agonist -6.1.
Cc1ccc(NC(=O)CN2CCC(C(=O)c3ccc4c(c3)OCCO4)CC2)cc1 was read as D3 antag -51.8*, RGS4 inhibitor 0.6%[56.9 µM], DRD3 agonist -3.9 and uPA surface inh 5.2%.
Cc1ccc(-n2c(C3CC3c3ccc(Cl)cc3)n[nH]c2=S)cc1 (configuration not stated) was read as D3 antag -61.2*, RGS4 inhibitor inconclusive and DRD3 agonist 1.7.
For CCOC(=O)CC(S(=O)(=O)c1ccccc1)S(=O)(=O)c1ccccc1 the results were D3 antag -95.1* and DRD3 agonist -13.2.
`CC1CCOC2(O1)C(=O)N(CN1CCN(c3cccc(Cl)c3)CC1)c1ccccc12` (configuration not stated) gave D3 antag -57.5*, RGS4 inhibitor 5.8%, DRD3 agonist -15.2 and uPA surface inh -3.3%.
Screening COc1ccc(NS(=O)(=O)c2cccc(C(=O)NCC(c3ccc(OC)cc3)N3CCCC3)c2)cc1 (configuration not stated) returned D3 antag inconclusive, RGS4 inhibitor 13.5%, DRD3 agonist -12.8 and uPA surface inh -4.4%.
For O=C(NC1CCN(Cc2ccccc2)CC1)C12CC3CC(CC(C3)C1)C2 the results were D3 antag -87.6*, RGS4 inhibitor 4.3%, DRD3 agonist -9.3 and uPA surface inh 0.0%.
Screening COc1ccc(-c2cc(C(=O)NCCN3CCOCC3)c3ccccc3n2)c(OC)c1 returned D3 antag -54.5*, RGS4 inhibitor -27.7%, DRD3 agonist -23.3 and uPA surface inh -0.2%.
For CC(=O)c1ccc(NC(=O)c2cccc(NC(=O)N3CCSc4ncccc43)c2)cc1 the results were RGS4 inhibitor -25.9% and DRD3 agonist 7.3.
`CCOC(=O)c1ccc2ncc(C(=O)OCC)c(Nc3ccc(C)c(Br)c3)c2c1` gave RGS4 inhibitor 22.6% and DRD3 agonist 0.8.
Screening O=S(=O)(Nc1cccc2cccnc12)c1ccc(S(=O)(=O)N2CCCC2)cc1 returned D3 antag -72.4*, RGS4 inhibitor 1.7%, DRD3 agonist -42.4 and uPA surface inh inconclusive.

Source: PubChem
